IL2 activator: IL-2 activation | IL-2 activation reporter assay, cell-based qHTS; stimulated with anti-CD3/CD4/CD28 beads; in transgenic mouse T cells | activation, % (series mostly up to about 46 µM) | 360,000 compounds, 0.065% hits; in the data active means activation above about 50%; inconclusive means mostly about 30% to 49%; further: 0% is about no effect
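Using fluorescent plate cytometry, EGFP and DsRed are detected in transgenic mouse T cells stimulated 18 h at 37 degrees C with antibody-coated beads after 60 min compound pretreatment.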
ASM inhibitor: human S-ASM enzyme inhibition | AID 504937 | 340,000 compounds, 0.006% hits | placental ASM, HMU-PC fluorogenic substrate, 60 min | Potency, µM (highest dose often 57.5 µM), for the others: at the top dose activity change, negative = inhibition, actives largely listed as inhibitors; further: potency means the concentration at half of the fitted maximal effect
Target sequence (P17405 47-631 limits assumed): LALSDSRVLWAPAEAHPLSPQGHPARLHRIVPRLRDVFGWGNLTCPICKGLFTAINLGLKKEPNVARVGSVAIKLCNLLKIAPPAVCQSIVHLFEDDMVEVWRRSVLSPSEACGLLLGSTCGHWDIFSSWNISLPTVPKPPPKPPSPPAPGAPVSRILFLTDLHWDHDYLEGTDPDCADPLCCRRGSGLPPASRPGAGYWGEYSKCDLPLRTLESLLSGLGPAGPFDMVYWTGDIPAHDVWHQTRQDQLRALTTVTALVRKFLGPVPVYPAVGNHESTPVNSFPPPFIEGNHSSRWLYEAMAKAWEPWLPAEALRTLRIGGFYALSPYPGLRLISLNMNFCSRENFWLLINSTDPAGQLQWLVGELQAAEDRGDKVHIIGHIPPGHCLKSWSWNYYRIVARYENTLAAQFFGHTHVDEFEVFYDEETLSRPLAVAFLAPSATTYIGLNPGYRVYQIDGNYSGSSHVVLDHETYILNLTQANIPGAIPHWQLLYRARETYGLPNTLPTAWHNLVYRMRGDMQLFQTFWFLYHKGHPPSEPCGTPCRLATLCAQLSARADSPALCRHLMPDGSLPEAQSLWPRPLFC
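Fluorescence read-out (Ex 386 nm, Em 447 nm) after stopping the reaction at pH 10. Enzyme: ASM from human placenta; substrate HMU-PC0, 9 uM final; 60 min, 37 °C. Compound preincubation 10 min, ambient temperature.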
PKM2 activator: PKM2 (human) enzyme activation. AID 1631. P14618. purified PKM2, Kinase-Glo ATP luminescence, activation; response scale: 0% is enzyme alone, no compound. Potency, µM (titrated, usually from 57.5 µM), without a hit: top-dose activation, usual class: activators. 260,000 compounds, 0.34% hits; further: potency means the concentration at half of the fitted maximal effect; on the % scale 0 is the no-effect control and ±100 the full control effect; nearly all actives have a fitted effect of over 55% in size
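hPK-M2, >95% pure; 0.1 mM ADP / 0.5 mM PEP final; imidazole pH7.2 buffer w/ 7 mM MgCl2, 50 mM KCl; 1 h RT; Kinase-Glo lum. Intermediate enzyme activity for dual inhibitor/activator qHTS.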
HeLa tox: HeLa cytotoxicity, CellTiter-Glo readout. shares compounds with PKM2 activator. HeLa viability, CellTiter-Glo ATP luminescence, 24 h. activity change, negative = cytotoxicity, % at 57.5 µM. 230 tested, under 10 active. AID 1898; further: % of control where 0% means no effect
Active calls of the source: *; ? = inconclusive; / = no result given. In the library only some 0.33% were active in any assay of this set; here they are far more common. Unless noted, the call rests on the fitted dose curve; in most records, active means well fitted curve in the direction sought with a large enough effect; inconclusive means small, poorly fitted or top-dose-only effect, or another doubt; inactive means no such curve, though single readings can be large; an effect the other way counts as inactive or inconclusive.

SMILES | IL2 activator | ASM inhibitor | PKM2 activator | HeLa tox
Cc1nc2ccc(S(=O)(=O)N3CCN(S(=O)(=O)c4c(F)cccc4F)CC3)cc2s1 | / | / | / | -1
Nc1ncnc(Oc2cccc(C(F)(F)F)c2)c1[N+](=O)[O-] | 0 | -2% | 7% | /
O=C1Nc2ccccc2/C1=C\C(=O)c1ccccc1 | -3 | -7% | / | /
O=C(NCc1ccccn1)C1CCN(S(=O)(=O)c2cccs2)CC1 | -2 | 4% | ? | /
C[C@@H](OC(=O)N(C)Cc1ccccc1)[C@H]1O[C@]2(C)CCCC[C@H]1O2 | 3 | 4% | / | /
CC1(C)CCc2cc(S(=O)(=O)N3CCN(S(=O)(=O)c4c(F)cccc4F)CC3)ccc2O1 | 8 | -2% | / | -21
CNC(=O)CN(Cc1ccccc1)S(=O)(=O)c1ccccc1 | 3 | 2% | 22% | /
CCOc1ccc(/C=C(\C#N)C(=O)Nc2cccnc2)cc1 | 0 | 5% | 5% | /
Cc1cccc(CN2CCN(c3nc4nonc4nc3NC3CC3)CC2=O)c1 | -1 | 1% | 3.5µM* | -4
O=S(=O)(c1ccc(F)cc1)N1CCN(S(=O)(=O)c2ccc3c(c2)OCCO3)CC1 | 0 | 6% | / | 10
CCNC(=S)N/N=C1\CCCCc2ccccc21 | -4 | 6% | -4% | /
COc1ccc(C2/C(=C(/O)c3ccccc3)C(=O)C(=O)N2C)cc1 (centres undefined) | 2 | -2% | -1% | /
CCOc1ccc(S(=O)(=O)NCCC(=O)N2CCC(Cc3ccccc3)CC2)cc1 | 0 | -4% | 0% | /
CCOc1cc(-c2noc(CCC(=O)Nc3cccnc3)n2)ccc1OC | 0 | 1% | 1.4µM* | -4
O=C(Cn1nnc(-c2ccccc2)n1)N1CCN(S(=O)(=O)c2ccc(Cl)cc2)CC1 | -3 | -2% | 2.5µM* | 3
CN=Cc1nc(-c2ccccc2)oc1O | -1 | 3% | 1% | /
Cn1ncc(S(=O)(=O)Cc2ccccc2)c(Cl)c1=O | -1 | 3% | 15% | /
N#Cc1ccc(S(=O)(=O)N2CCN(S(=O)(=O)c3ccc4c(c3)OCCO4)CC2)cc1 | / | / | / | -12
CN1CCN(S(=O)(=O)c2ccc3ccccc3c2)CC1 | -2 | 0% | -6% | /
COc1ccccc1C(=O)NC(=O)COC(=O)C1(C)CC1(Cl)Cl (centres undefined) | 0 | -1% | / | /
O=C(CN1C(=O)N/C(=C\c2cccn2-c2cccc(C(=O)O)c2)C1=O)Nc1ccccc1F | / | / | / | -4
O=C(NC1CC1)C1=C[C@H](c2csc3ccccc23)C[C@H](OCCCCO)O1 | 0 | 0% | 7% | /
O=C(CSc1nc2ccccc2c(=O)n1C1CC1)NCc1ccccc1 | -2 | 3% | -4% | /
COc1ccc(CN2CCN(C(=O)c3ccc(S(=O)(=O)NCc4ccco4)cc3)CC2)cc1 | -3 | 2% | / | /
CCOc1ccc(C(=O)N2CCN(Cc3ccccc3)CC2)cc1 | 1 | 2% | 5.6µM* | 0
SMILES | IL2 activator | ASM inhibitor | PKM2 activator | HeLa tox
N#Cc1ccc(CSc2ncnc3c2cnn3Cc2ccccc2)cc1 | 0 | -9% | 20µM* | -2
O=C1CN(S(=O)(=O)c2ccc3c(c2)OCCO3)CCN1S(=O)(=O)c1c(F)cccc1F | / | / | / | -13
Cc1ccc(S(=O)(=O)N2CCCN(S(=O)(=O)c3ccc4ccccc4c3)CC2)cc1 | -1 | -1% | 0.71µM* | -18
O=C(N/N=C/C1=C(N2CCOCC2)C(=C\c2ccccc2)/CC1)Nc1ccccc1 | 0 | -3% | 3% | /
Cn1c(N)c(C(=O)CSc2ccc3c(c2)OCCO3)c(=O)n(C)c1=O | 1 | -10% | 3.5µM* | 1
O=C1CC(=O)N(CCNc2ncc(C(F)(F)F)cc2Cl)C(=O)N1 | 2 | -2% | -6% | /
CCOc1ccc(CNc2ccc(CNc3ncn[nH]3)cc2)cc1 | 0 | 3% | 0% | /
O=C(c1cccc(-n2cccc2)c1)N1CCN(S(=O)(=O)c2c(F)cccc2F)CC1 | -1 | 4% | 21% | /
O=C1c2oc3ccc(Br)cc3c(=O)c2C(c2cccnc2)N1Cc1ccco1 (centres undefined) | / | / | 0% | /
COc1ccc(Cn2c(=O)[nH]c3cc(C(=O)N4CCN(c5ccccc5OC)CC4)ccc3c2=O)cc1 | 2 | 3% | 28% | /
CCn1c(SCc2nc3ccccc3c(=O)[nH]2)nc2ccccc2c1=O | 0 | -2% | -3% | /
O=S(=O)(c1c(F)cccc1F)C1CCN(S(=O)(=O)c2ccc3c(c2)OCCO3)CC1 | -2 | 1% | / | -9
Clc1ccc(Cn2ncc3c(N4CCCC4)ncnc32)cc1 | -1 | -3% | -9% | /
Cn1c(=O)c2c(nc(N3CCCCC3)n2CCNC2=NCCC2)n(C)c1=O | -4 | 0% | -4% | /
Cn1c(SCC(=O)N/N=C/C=C\c2ccco2)nc2ccccc21 | -2 | -5% | 7.1µM* | -3
CCOc1ccc(C(=O)N2CCN(c3cccc(Cl)c3)CC2)cc1 | 1 | -3% | 15% | /
O=C(O)c1cncc(Br)c1 | 1 | 0% | 3% | /
O=S(=O)(NCC1CN(S(=O)(=O)c2c(F)cccc2F)C1)c1ccc2c(c1)OCCO2 | -4 | 6% | / | -6
COc1ccc(NS(=O)(=O)c2cccc(C(=O)N3CCN(Cc4ccc5c(c4)OCO5)CC3)c2)cc1 | -3 | 0% | / | /
COC(=O)c1c(NC(=O)CCc2ccc(C)o2)sc(C)c1C | -3 | -1% | 7.9µM* | -1
Cc1sc(N/N=C/c2cc([N+](=O)[O-])ccc2O)nc1-c1ccccc1 | -1 | -12% | -6% | /
O=S(=O)(c1ccc2ccccc2c1)N1CCc2ccccc21 | -1 | -5% | 5% | /
O=S(=O)(c1ccc(Cl)cc1)N1CCN(S(=O)(=O)c2ccc3c(c2)OCCO3)CC1 | / | / | / | ?
COc1cc2cc(C#N)c(SCC(=O)Nc3cc(C)on3)nc2cc1OC | -1 | 12% | 0.22µM* | -5
O=S(=O)(c1ccc2c(c1)OCCO2)N1CCCN(S(=O)(=O)c2c(F)cccc2F)CC1 | 0 | 9% | / | -13
CCN(C(=O)COC(=O)c1n[nH]c2ccccc12)c1ccccc1 | 4 | -1% | / | /
CCOC(=O)c1c(C)[nH]c(C(=O)COC(=O)COc2ccc(OC)cc2)c1C | -1 | 0% | 2% | /
